# Most compounds without a hit are left out; they make up all but 18% or so of the library.
# IL1B secr inh: blocks inflammasome-driven IL-1 beta release; activity change, % at 57.5 µM; 4.7% of 360,000 active; THP-1 LPS/ATP IL-1B secretion, AlphaLISA, 16 h; stronger effect = lower value; in the data active = activity change below about -50%; inconclusive = mostly about -30% to -49%
#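 Secreted IL-1B measured by AlphaLISA bead assay after 16 h compound exposure of THP-1 cells; compounds (final up to 57.5 uM) added 1 h before LPS (250 ng/mL) and ATP (1.25 mM) stimulation; lower signal means less secretion.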
# TDP1 block: TDP1 (human) enzyme inhibition; AID 485290; Potency, µM (series often up to 130 µM), actives largely listed as inhibitors; Q9NUW8; recombinant TDP1, AlphaScreen DNA substrate cleavage; 0.28% of 350,000 active; note: nearly all actives have a fitted effect of over 40% in size
#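 Steps: enzyme plus compound, 15 min RT; add biotin/phosphotyrosine-FITC oligonucleotide (15 nM final), react 5 min; add donor/acceptor beads (10 ug/ml final), 10 min; read AlphaScreen. Tdp1 at 1 nM final.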
# CtBP-E1A inh: inhibitors of CtBP/E1A interaction; AlphaScreen GST-E1A/His-CtBP binding, 1536-well; stronger effect = lower value; activity change, % (test concentration not listed); 0.49% of 340,000 active; in the data active = activity change below about -65%; inconclusive = mostly about -30% to -63%
#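 GST-E1A and His-tagged CtBP (125 nM each as 5X stock) were preincubated with pin-transferred compound for 2 h at 37 °C in the dark, then glutathione donor and nickel acceptor beads were added for 1 h before AlphaScreen reading.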
# DT40 TDP1 no CPT: qHTS for Inhibitors of human tyrosyl-DNA phosphodiesterase 1 (TDP1): qHTS in cells in absence of CPT | DT40 Tdp1-/- hTDP1 cells, no CPT, ATP luminescence, 48 h | Potency, µM (highest dose often 46.2 µM), usual class: inhibitors | 15% of 420,000 active | AID 686978, 2013; note: nearly all actives have a fitted effect of over 55% in size
#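 A cellular qHTS used chicken DT40 cells lacking endogenous Tdp1 but carrying stably transfected human TDP1. Compounds were applied without camptothecin, and cell growth kinetics were judged by ATP-dependent luminescence after ≥48 hr.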
# TDP1 cell CPT: growth inhibition of DT40 Tdp1-/-;hTDP1 cells with camptothecin (screen for TDP1 inhibitors) | chicken DT40 Tdp1-/-;hTDP1 cells + 20 nM CPT, ATP luminescence, 48 h | Potency, µM (series often up to 46.2 µM), most hits filed as inhibitors | 12% of 420,000 active | AID 686979; note: nearly all actives have a fitted effect of over 55% in size
#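 Cell growth measured by CellTiter-Glo luminescence after a minimum 48 h, 37 C compound exposure with 20 nM CPT in Tdp1-knockout DT40 cells stably expressing hTDP1, seeded 400/well; qHTS titration format.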
# Six1-Eya2 blk: Six1/Eya2 interaction inhibition; Q15475+O00167; AlphaScreen GST-Six1/His-Eya2 binding, biochemical; stronger effect = lower value; activity change, % (no concentration beside the values); 0.56% of 360,000 active; AID 651725; in the data active = activity change below about -65%; inconclusive = mostly about -30% to -63%
#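 GST-Six1 + His-Eya2 (5X stock: 250/500 nM); Tris pH 8.0, 300 mM NaCl, 0.05% BSA, 0.02% Tween 20; GSH donor/Ni acceptor beads; 1 h 37 °C dark; AlphaScreen readout.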
# Hits are given with their value; i = inactive; ? = inconclusive; nt = not tested or not shown; ! = not confirmed by another sample; [ ] = remark or other dose. Unless noted, calls come from the whole dose curve; as a rule, active = well fitted curve in the direction sought with a large enough effect; inconclusive = small, poorly fitted or top-dose-only effect, or another doubt; inactive = no such curve, though single readings can be large; an effect the other way counts as inactive or inconclusive.
SMILES,IL1B secr inh,TDP1 block,CtBP-E1A inh,DT40 TDP1 no CPT,TDP1 cell CPT,Six1-Eya2 blk
O=c1[nH]c(O)c(N=Nc2ccc([N+](=O)[O-])cc2)c(=O)[nH]1,i,i,nt,i,?,i
CC(C)CCC(=O)O[C@H]1CC[C@H]2[C@@H]3CCC4=CC(=O)CC[C@]4(C)[C@H]3CC[C@]12C,nt,nt,nt,i,i,nt
CC(=O)c1ccc2c(c1)N(CCCN(C)C)c1ccccc1S2,i,i[21 µM],i,8.1µM,?,i
COc1cccc(N2CCN(C(=O)C3CCCN(S(=O)(=O)c4ccc5c(c4)oc(=O)n5C)C3)CC2)c1 (centres undefined),i,i,i,14.6µM,18.4µM,i
Cc1cccc(NC(=O)C2CCCN(S(=O)(=O)c3ccc4c(c3)oc(=O)n4C)C2)c1 (centres undefined),i,i,i,?,?,i
Cc1cc[n+](Cc2ccccc2)cc1,i,i,i,?,?,i
C[C@H]1COC(=O)[C@@H](Cc2ccc(F)cc2)CC/C=C/C[C@@H](CC(=O)N(CCO)Cc2ccccc2)C(=O)N1,i,i,i,23µM,13µM,i
COC(=O)C(O)(c1ccc(NC(=O)NC2CCCCC2)cc1)C(F)(F)F (centres undefined),i,i,i,?,i,i
CCOc1ccc(-c2nc(CSCC(=O)NCCc3ccc(OCC)c(OCC)c3)c(C)o2)cc1,nt,i,nt,16µM,15µM,nt
CCOc1cc2c(cc1OCC)-n1cccc1C(c1cccc(F)c1)NC2 (centres undefined),?,nt,?,?,21µM,i
C=CCc1ccc(OC)cc1,i,i,i,?,3.66µM!,i
C=C[C@]12CN(C)[C@H]3C1[C@@]1(C(=O)Nc4ccccc41)[C@H]1C[C@H]2[C@H]3CO1,nt,i[21 µM],nt,nt,nt,nt
CC[C@H](C)/C=C(C)/C=C/C1=CC2=C(Cl)C(=O)[C@](C)(OC(C)=O)C(=O)C2=CO1,i,i,i,?,?,i
O=C(CN1C(=O)CN=C(c2ccccc2)c2ccccc21)Nc1cccc(C(F)(F)F)c1,nt,i,nt,?,?,nt
CC(=O)OC1CC[C@]2(C#N)[C@H]3CC[C@]4(C)[C@H](C5C=CC(=O)O5)CCC4(O)C3CCC2(O)C1 (some centres undefined),i,nt,nt,?,?,i
CCOc1cc2c(cc1OCC)-n1cccc1C(c1cccc(OCC)c1O)NC2 (centres undefined),i,nt,i,16µM,?,i
N=C1c2ccccc2CN1NC(=O)c1ccco1,i,i,i,i,i,i
COc1ccccc1CNCc1cc(OC)c(OC)cc1OC,i,i,i,?,?,i
Cn1c(=O)oc2cc(S(=O)(=O)N3CCCc4ccccc43)ccc21,i,i,i,5.8µM,4.1µM,i
O=C(Nc1cccc(F)c1)N1CCC2(CC1)CCN(C(=O)Oc1ccccc1)CC2,nt,nt,nt,23.1µM,?,nt
CC1Cc2ccccc2CN1 (centres undefined),nt,nt,nt,i,i,nt
COc1ccccc1NC(=O)Cn1c(=O)oc2cc(S(=O)(=O)N3CCCC3)ccc21,i,nt,i,?,i,i
CCOC(=O)C(NC(=O)C(Cc1ccc(N(CCCl)CCCl)cc1)NC(C)=O)C(C)C (centres undefined),i,i,i,i,i,i
Cc1ccc(S(=O)(=O)N2CCC(=O)N(CCOC(=O)Nc3cccc(Cl)c3)CC2)cc1,i,i,i,20.6µM,11.6µM,i
CN1CCC2(CC1)NC(=O)C1=C(CN(C)CC1)N2,i,i,i,i,i,i
SMILES,IL1B secr inh,TDP1 block,CtBP-E1A inh,DT40 TDP1 no CPT,TDP1 cell CPT,Six1-Eya2 blk
COc1cc(CNCCc2ccc3c(c2)OCO3)cc(OC)c1OC,i,nt,i,?,?,i
CC(C)CCn1c(N)c(C(=O)OCC2CCCO2)c2nc3ccccc3nc21 (centres undefined),i,i,i,?,?,i
C[C@H]1CN([C@@H](C)CO)C(=O)c2cccc(NC(=O)c3ccc(-c4nccs4)cc3)c2O[C@@H]1CN(C)C(=O)Nc1cccc2ccccc12,i,i,i,15µM,26µM,i
CCN(CC)CC(=O)Nc1ccc(Cl)cc1C(=O)c1ccccc1,?,nt,i,?,?,i
CCOC(=O)C(O)(c1ccc(NC(=S)NC(=O)c2ccc(Cl)cc2Cl)cc1)C(F)(F)F (centres undefined),?,i,i,26µM,?,i
Cc1csc(NC(=O)C(Cl)c2ccccc2)n1 (centres undefined) (tested in a mixture with another compound),i,nt,?,?,?,i
COC(=O)C1(C(=O)OC)C[C@H](c2ccc(OC)cc2)N(Cc2ccccc2OC)[C@@H]1c1cccs1,?,nt,i,20.6µM,16.4µM,i

# Compound activity as filed in PubChem BioAssay.
